# From the supplement of paper PMC8728848
# Shown is part of a subset that was picked to be rich in the strongest signals.
# B1: LERP (Drosophila melanogaster), B7Z0Q8 (protein)
# chain: MRCSLQKDCAAPTQENFRQMRFPIVISLLLLLFCSGESVAADAANQLKFSTTECKLKEPIYGSTFDFSGLHSDLAHVVKSMNIGGDQFEFNICGNLSRTCNGESNVAACLKRQGKEYILGRQHELFYNNGNMFLKYKSGAKCDNGTADKPNYQLHVMFSCDYTLDAQPMHVTPYANEVCSFYISYRTPLACLSIPEGLQSNSCRVGDTKSNGTFDLMPLSDSNYHTSNRQGAFFVINVCKPVLYGENSMCPAGSSVCLFDSKATNPKERFINFGNVQTHPVVEKGQLLLRHESPTPCAKNSSANYTSVIYFSCDKFIRNAHPEFAGLGADSCTYQFNFATPLACNDLKPCTAFTSTNELLDLSSLSSKPARTLLKDGKNYTIAVCAHAGAPCQENGGACYEQNSTTISLGNSNSQLRFNQTGSLYLLYEDGAECSTATGMRRWSTKIEFVCANNATKDNGASTAGGSDSLKIIEDSNCQLLIQYQTPLACREPIRCKATTYVDHTNDGLGSSGDELIDLTPLISATDNYEARVELPASMEHLVPKTTKFFLNVCRPLVPKYQLGCAGGSAACMAKVTAAGAPEEERSMGFPLVSLTQRNRTFAELAYLKGDPCPTDNTSELSTHILFNCNMRAGRGQPVLRSVEDCAYRFEWETNVFCPPHECTFSADTCDLVHDELGRRFNFKSAPFTKDGKIEIDYNATKMSVNICGAHRKAMTDYSQALVNIFFTHESPNCGREGTMNVQIRLICSDQTESSSTISSDQQCNLLYVQRTPSICEFLSLGATQQNFESNGSTSSSTSSSSTSTTTSTTTQASPAGKPTKAATSTTTTTVGPDPAATPIGPTASVGTILGAILSVTFCVTCLGLLAFSPARRQRIRRLFRRSNSAVRYSRVQSNEEANLLLEPNGEFTESDDDMLL
# What was measured:
# Assay in all cases: glycan array binding signal (z-score within array); higher = stronger binding
# Details in all cases: glycan notation: IUPAC condensed, linker removed
# [1] = target: Fuc(a1-2)Gal(b1-4)Glc
# Method in brief: (§1)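 Columns mapping to the same glycan were averaged after glycan names were converted to IUPAC-condensed notation. The data come from 3228 arrays in the Consortium for Functional Glycomics database, limited to those with an available protein sequence. Binding is reported as a within-array Z-score averaged across arrays of one protein sequence and across linkers.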
# [2] = target: Fuc(a1-2)Gal(b1-4)GlcNAc(b1-3)Gal(b1-4)GlcNAc
# Method in brief: as §1
# [3] = target: Fuc(a1-2)Gal6S(b1-4)GlcNAc
# Method in brief: as §1
# [4] = target: Fuc(a1-2)[GalNAc(a1-3)]Gal(b1-4)GlcNAc
# Method in brief: as §1
# [5] = target: Fuc(a1-2)[GalNAc(a1-3)]Gal(b1-4)[Fuc(a1-3)]GlcNAc
# Method in brief: as §1
# [6] = target: Gal(a1-3)Gal(b1-3)GlcNAc
# Method in brief: as §1
# [7] = target: Gal(a1-3)GalNAc
# Method in brief: as §1
# [8] = target: Gal(a1-4)Gal(b1-4)GlcNAc(b1-3)Gal(b1-4)Glc
# Method in brief: as §1
# [9] = target: Gal(a1-4)GlcNAc
# Method in brief: as §1
# [10] = target: Gal(b1-3)[Fuc(a1-4)]GlcNAc(b1-2)Man(a1-3)[Gal(b1-3)[Fuc(a1-4)]GlcNAc(b1-2)Man(a1-6)]Man(b1-4)GlcNAc(b1-4)[Fuc(a1-6)]GlcNAc
# Method in brief: as §1
# [11] = target: Gal(b1-3)[Neu5Ac(a2-6)]GalNAc
# Method in brief: as §1
# [12] = target: Gal(b1-4)Glc6S
# Method in brief: as §1
# [13] = target: Gal(b1-4)GlcNAc(b1-3)GalNAc
# Method in brief: as §1
# [14] = target: Gal(b1-4)GlcNAc(b1-3)[Gal(b1-4)GlcNAc(b1-6)]Gal(b1-4)GlcNAc
# Method in brief: as §1
# [15] = target: Gal3S(b1-4)GlcNAc
# Method in brief: as §1
# [16] = target: Gal3S(b1-4)[Fuc(a1-3)]Glc6S
# Method in brief: as §1
# [17] = target: Gal4S6S(b1-4)GlcNAc
# Method in brief: as §1
# [18] = target: GalNAc(a1-3)GalNAc
# Method in brief: as §1
# [19] = target: GlcA(b1-3)Gal
# Method in brief: as §1
# [20] = target: GlcNAc(a1-4)Gal(b1-4)GlcNAc(b1-3)Gal(b1-4)[Fuc(a1-3)]GlcNAc(b1-3)Gal(b1-4)[Fuc(a1-3)]GlcNAc
# Method in brief: as §1
# [21] = target: GlcNAc(b1-2)Man(a1-3)[GlcNAc(b1-2)Man(a1-6)]Man(b1-4)GlcNAc(b1-4)[Fuc(a1-6)]GlcNAc
# Method in brief: as §1
# [22] = target: GlcNAc3Prop(b1-4)GlcNAc
# Method in brief: as §1
# [23] = target: Kdn(a2-3)Gal(b1-3)GlcNAc
# Method in brief: as §1
# [24] = target: Man(a1-2)Man(a1-2)Man(a1-3)Man
# Method in brief: as §1
# [25] = target: Man(a1-3)[Man(a1-6)]Man
# Method in brief: as §1
# [26] = target: Man(a1-3)[Man(a1-6)]Man(b1-4)GlcNAc(b1-4)GlcNAc
# Method in brief: as §1
# [27] = target: Neu5Ac(a2-3)Gal
# Method in brief: as §1
# [28] = target: Neu5Ac(a2-3)Gal(b1-3)GalNAc
# Method in brief: as §1
# [29] = target: Neu5Ac(a2-3)Gal(b1-3)[Neu5Ac(a2-3)Gal(b1-4)]GlcNAc
# Method in brief: as §1
# [30] = target: Neu5Ac(a2-3)Gal(b1-4)GlcNAc(b1-3)GalNAc
# Method in brief: as §1
# [31] = target: Neu5Ac(a2-3)Gal(b1-4)GlcNAc6S
# Method in brief: as §1
# [32] = target: Neu5Ac(a2-3)Gal(b1-4)[Fuc(a1-3)]GlcNAc
# Method in brief: as §1
# [33] = target: Neu5Ac(a2-3)Gal(b1-4)[Fuc(a1-3)]GlcNAc(b1-6)[Gal(b1-3)]GalNAc
# Method in brief: as §1
# [34] = target: Neu5Ac(a2-6)Gal(b1-4)GlcNAc(b1-3)Gal(b1-4)[Fuc(a1-3)]GlcNAc(b1-3)Gal(b1-4)[Fuc(a1-3)]GlcNAc
# Method in brief: as §1
binder,measurement,setting,value
B1,glycan array binding signal (z-score),[1],-1.18
same,glycan array binding signal (z-score),[2],0.534
same,glycan array binding signal (z-score),[3],-0.168
same,glycan array binding signal (z-score),[4],0.43
same,glycan array binding signal (z-score),[5],1.65
same,glycan array binding signal (z-score),[6],-0.704
same,glycan array binding signal (z-score),[7],-0.56
same,glycan array binding signal (z-score),[8],2.8
same,glycan array binding signal (z-score),[9],-0.583
same,glycan array binding signal (z-score),[10],5.88
same,glycan array binding signal (z-score),[11],-0.837
same,glycan array binding signal (z-score),[12],-0.389
same,glycan array binding signal (z-score),[13],0.146
same,glycan array binding signal (z-score),[14],-0.458
same,glycan array binding signal (z-score),[15],-0.01
same,glycan array binding signal (z-score),[16],1.16
same,glycan array binding signal (z-score),[17],0.955
same,glycan array binding signal (z-score),[18],-0.435
same,glycan array binding signal (z-score),[19],-0.753
same,glycan array binding signal (z-score),[20],3.64
same,glycan array binding signal (z-score),[21],6.93
same,glycan array binding signal (z-score),[22],-0.064
same,glycan array binding signal (z-score),[23],-0.084
same,glycan array binding signal (z-score),[24],5.38
same,glycan array binding signal (z-score),[25],-0.079
same,glycan array binding signal (z-score),[26],2.66
same,glycan array binding signal (z-score),[27],-0.653
same,glycan array binding signal (z-score),[28],0.949
same,glycan array binding signal (z-score),[29],-0.204
same,glycan array binding signal (z-score),[30],0.38
same,glycan array binding signal (z-score),[31],0.734
same,glycan array binding signal (z-score),[32],-1.2
same,glycan array binding signal (z-score),[33],2.71
same,glycan array binding signal (z-score),[34],-0.095
